Anthrax LF prot = anthrax lethal factor protease inhibition; hit rate 0.12% among 360,000; inhibition, % at 10 µM; P15917; multiplex microsphere protease cleavage assay, LF; further: plate controls were buffer without enzyme for full effect and enzyme alone for no effect
BoNT F protease = BoNT F light chain protease inhibition; hit rate 0.22% among 360,000; Multiplex microsphere protease cleavage assay, flow cytometry; inhibition, % at 10 µM; in the data active means inhibition above about 35%, passing the limit was not always enough; inconclusive means no clear call, values can overlap the other calls; further: plate controls were buffer without enzyme for full effect and enzyme alone for no effect
Bead autofluor = counter-screen for toxin protease inhibitors: compound fluorescence. compound autofluorescence counterscreen, microsphere flow cytometry; stronger effect = higher value. fluorescence intensity (test concentration not listed). hit rate 3.1% among 360,000; in the data active means fluorescence intensity above about 16000; inconclusive means no clear call, values can overlap the other calls
BoNT-A LC inh2 = inhibitors of Botulinum neurotoxin A light chain protease; multiplex microsphere protease substrate cleavage, flow cytometry; inhibition, % at 10 µM; hit rate 0.17% among 360,000; AID 588499; further: plate controls were buffer without enzyme for full effect and enzyme alone for no effect
* = called active by the depositor; ? = inconclusive. Most compounds without a hit are left out; they make up all but 3.5% or so of the library. Unless noted, no stated cut-off is given here; in the data, active means inhibition above about 30%; inconclusive means no clear call, values can overlap the other calls; inactive means below that.

SMILES	Anthrax LF prot	BoNT F protease	Bead autofluor	BoNT-A LC inh2
COc1ccccc1N1CCc2c(C)nc3c(OC)cccc3c21	1	-6	22775*	-2
Cn1cc(CCC(=O)NCCCc2ccccc2)c2ccccc21	4	-34	3846	-2
O=Cc1ccc(N2N=C(c3ccccc3)CC2c2ccccc2)cc1 (stereo not given)	2	53*	4507	42*
O=c1c2cccnc2nc2n1CCCCC2	1	-4	3152	-1
CCc1ccccc1NC(=O)CCc1c(C)nc(SC)nc1C	-4	-30	3645	0
C[C@H]1CN([C@@H](C)CO)C(=O)c2cccc(NC(=O)c3ccc(-c4nccs4)cc3)c2O[C@@H]1CN(C)C(=O)NC1CCCCC1	6	0	4414	0
Cc1ccc(-c2nnn(CC(=O)N(CC(=O)NC(C)C)c3cnc4ccccc4c3)n2)o1	-2	2	7183	0
CCOC(=O)c1c(S(=O)(=O)NCCCc2ccco2)c(C)n(C)c1C	-4	-1	6505	-2
COC(=O)c1ccccc1S(=O)(=O)N(Cc1ccco1)Cc1cc2cc(OC)ccc2[nH]c1=O	2	2	22912*	1
CCOC(=O)CC1=NN(c2ccccc2)C(=O)C1	0	-4	2572	0
Cc1ccc(NC(=O)c2ccccc2)s1	-2	-8	24292*	-2
COc1ccc(CN2C(=O)c3cccnc3C2Nc2ccc(C)cc2)cc1 (stereo not given)	2	-9	3688	-1
CN(Cc1ccccc1)C(=O)CCNS(=O)(=O)c1ccc2c(c1)oc(=O)n2C	-1	-3	20317*	-1
FC(F)(F)c1cc(-c2ccco2)nc(N2CCN(Cc3ccccc3)CC2)n1	-4	-9	21755*	-6
COc1ccc(N2C(=O)c3ccccc3NC23CCC(C)CC3)cc1 (stereo not given)	0	-1	22907*	0
CC(C)Cn1cc(C(=O)NCCCN2CCC(C)CC2)c2c3ccccc3n(C)c2c1=O	-2	-5	5431	0
COc1ccc(-c2nn(-c3ccccc3)cc2/C=C2/SC(=S)N(CCC(=O)O)C2=O)cc1	5	-10	2874	-3
NC(=O)c1nn(-c2cccc(Cl)c2)c(=O)cc1O	-7	0	16281*	0
O=C(N/N=C/c1cccc(Cl)c1)C1CCCC1	-1	-8	6323	0
Cc1nc2c([nH]c3ccc(Br)cc32)s1	-1	0	20775*	0
O=C(Cc1cccc(NC(=O)C2CCCN(C(=O)C3CCCCC3)C2)c1)Nc1ccc(C(=O)N2CCCCC2)cc1 (stereo not given)	3	-5	3580	0
CC(C)c1nc2oc3ccccc3c(=O)c2c(=O)n1-c1ccccc1	-17	4	17355*	6
COC(=O)c1[nH]c2ccccc2c1NC(=O)C(C)N1CC(C)OC(C)C1 (stereo not given)	6	?	4528	-3
Nc1[nH]nc2c1NN(c1ccc(Cl)cc1Cl)N2	3	8	1941	0
COc1ccc(N(C(=O)C(C)C)S(=O)(=O)c2ccc(Cl)cc2)cc1	-2	2	16342*	0
SMILES	Anthrax LF prot	BoNT F protease	Bead autofluor	BoNT-A LC inh2
O=C(NCCc1ccncc1)c1ccccc1F	1	4	21712*	3
COc1cc(S(=O)(=O)Nc2ccccc2C)ccc1Cl	-3	3	2864	0
CCOC(=O)c1sc(=S)n(-c2ccccc2)c1SC	-1	-10	21506*	-6
COC(=O)c1ccc(/C=C/C(=O)c2ccc(OC)cc2)cc1	0	1	22281*	0
CCOC(=O)c1oc2ccccc2c1NC(=O)c1ccc2c(c1)OCO2	-2	-5	24146*	-4
COc1cccc(C(C(=O)NC2CCCC2)N(C(=O)c2ccco2)c2ccccc2)c1OC (stereo not given)	1	-5	4532	-1
O=C(O)c1ccc(-c2ccccc2)[nH]1	-4	0	22282*	2
COc1ccc(C2=NO[C@@H]3C(=O)N(c4c(C)cccc4C)C(=O)[C@H]23)cc1OC	-2	0	22305*	?
NC(=O)c1cc([N+](=O)[O-])ccc1NCc1cccnc1	-2	1	4466	0
CCOc1c(Cl)cc(C(=O)Nc2ccccc2C(=O)O)cc1Cl	-3	2	19009*	?
CNS(=O)(=O)c1cccc(C(=O)NCC(c2cccs2)N(C)C)c1 (stereo not given)	-8	3	22234*	2
Cc1ccc(OCc2nc(-c3ccc(Cl)cc3)n[nH]2)cc1	-12	1	19787*	2
O=C(c1cc(C2CC2)nc2ccc(Br)cc12)N1N=C(C(F)F)CC1(O)C(F)F (stereo not given)	-2	-1	22047*	2
COc1ccc(CCn2c(=S)[nH]c3cc(C(=O)NCc4ccco4)ccc3c2=O)cc1OC	1	-2	20732*	-4
CCCNC(=O)Cc1ccsc1	0	3	21829*	3
CCn1c(CSc2nc3ccccc3[nH]2)n[nH]c1=S	-1	2	23009*	2
CC1=C(C(=O)N(C)C)CC(CC(=O)NCCc2ccccn2)C(=O)N1CCCN1CCCC1=O (stereo not given)	1	1	3694	0
COc1ccc(C(=O)N2CCCC(C)(C(=O)NS(=O)(=O)C3CC3)C2)cc1 (stereo not given)	-13	-8	3564	0
O=c1[nH]c(O)c(/C=C2\C=NN=C2c2ccccc2)c(=O)[nH]1	-2	-6	21773*	-4
COc1ccc(OCCSc2nnc(CCNC(=O)c3ccc(Cl)c(Cl)c3)n2C)cc1	-11	1	20984*	3
CC(C)C(=O)N1CCCC1(C)C(=O)Nc1ccc(-n2cncn2)cc1 (stereo not given)	-6	5	4255	0
Cc1cc(C(=O)NCc2csc(-c3ccccc3)n2)no1	-3	5	6320	-3
Cc1cc(OCC(O)CN2CCCC2)cc(C)c1Cl (stereo not given)	-8	-43	?	-25
O=C(CSc1nnnn1-c1cccc2ccccc12)Nc1ccc(N2CCOCC2)c(Cl)c1	-7	1	16201*	0
O=C1CC(N2CCN(c3ccccc3)CC2)C(=O)N1c1cccc(Cl)c1 (stereo not given)	-1	17	3465	-3
SMILES	Anthrax LF prot	BoNT F protease	Bead autofluor	BoNT-A LC inh2
COc1ccc(-c2cc(C(=O)N(C)CC(=O)Nc3cccc(F)c3)c3ccccc3n2)cc1	1	-17	?	-10
O=C(/C=N/O)Nc1ccccc1C(=O)O	-1	4	22836*	1
CN(C(=O)c1ccc(=O)n(Cc2ccc(Cl)cc2)c1)c1ccccc1	-9	3	4062	0
CCOc1ccc(N2CC(C(=O)Nc3ccc(S(=O)(=O)Nc4nccs4)cc3)CC2=O)cc1 (stereo not given)	4	-4	3510	0
Cc1ccccc1-n1c(SCC(=O)N2CCCCC2)nc(O)cc1=O	0	2	5292	1
CC1(C(=O)Nc2cnc3ccccc3c2)CCN1C(=O)CCc1ccccc1 (stereo not given)	-5	-6	4013	0
CSC12CCCN(CCC(C(C)(C)C)C1)C2=O (stereo not given)	-1	4	4188	0

Screening results (PubChem BioAssay)
